Cav3 T inh: inhibitors of human Cav3.2 T-type calcium channel; Cav3.2-expressing cells, Fluo-4 calcium fluorescence FDSS; hits give low values; B-score at 10 µM; actives 4% (n = 100,000); O95180;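 active = single-dose well whose peak fluorescence ratio is a statistical outlier from its plate by either plate-standardised score or position-corrected B-score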
PostGolgi ctrl: yeast control strain growth, post-Golgi counter-screen | efflux-deficient yeast background strain, growth absorbance A615, 16 h | inhibition, % at 10 µM | actives 5% (n = 98,000) | AID 738
Pyk2 oligo antag: blocks oligomerization of human Pyk2 in cells; Q14289; Q293 cells, Pyk2 FERM NanoBiT luminescence; hits give low values; z-score (the deposit names both 25 µM and 10 µM); actives 0.83% (n = 99,000); AID 1347419;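 active = Z-score of -3 or lower, scaled per plate to the spread of control and sample wells; inactive = z-score above -3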;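 note: negative z-score means lost luminescence so less FERM oligomerization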
PostGolgi yeast: growth inhibition of a yeast mutant, post-Golgi transport screen. post-Golgi transport phenotypic cell assay. actives 0.9% (n = 98,000). inhibition, % at 10 µM;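 note: yeast cells grown in 1536-well plates; yeast grown about 18 h at 30C before absorbance read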
The depositor's hits bear a star. Compounds with a hit are over-represented: about 8% of the library has one in this group of screens. Cut-off read from the data, not from the text of the source, unless noted: active = inhibition above about 30%; inactive = the rest.

COc1ccccc1CC(=O)O/N=C(\N)Cc1cccc2ccccc12 was read as Cav3 T inh -2.2, PostGolgi ctrl 30*, Pyk2 oligo antag -0.35 and PostGolgi yeast -3.
Screening O=C(Nc1cc(S(=O)(=O)N2CCOCC2)ccc1Cl)C(=O)c1c(-c2ccccc2)cc2ccccn12 returned Cav3 T inh -1.2, PostGolgi ctrl 100*, Pyk2 oligo antag -0.76 and PostGolgi yeast 93*.
`O=[N+]([O-])c1cnccc1Nc1cccc(F)c1` gave Cav3 T inh 0.75 and Pyk2 oligo antag -0.48.
`CCN1C(=O)C(C)S/C1=N\S(=O)(=O)c1ccc(Cl)s1` (stereo not given) gave Cav3 T inh -2, PostGolgi ctrl 3, Pyk2 oligo antag -1.1 and PostGolgi yeast -4.
For Clc1cccc(NCc2nnc(SCc3ccccc3Cl)o2)c1 the results were PostGolgi ctrl 40*, Pyk2 oligo antag 1.6 and PostGolgi yeast 6.
O=c1[nH]c(CSc2nc(-c3ccc(F)cc3)cs2)nc2ccccc12 was read as Pyk2 oligo antag 1.1.
For Cc1cc(C)c(C#N)c(SCC2COc3ccccc3O2)n1 (stereo not given) the results were Cav3 T inh -4.7, PostGolgi ctrl 21, Pyk2 oligo antag -3.3* and PostGolgi yeast 5.
Screening CCCCNC(=S)NNC(=O)c1nn(C)cc1Cl returned Cav3 T inh -0.07 and Pyk2 oligo antag -0.72.
O=C(c1ccc2c(=O)n(C3CCCC3)c(=S)[nH]c2c1)N1CCc2ccccc21 was read as Cav3 T inh -4.6*, PostGolgi ctrl 99*, Pyk2 oligo antag 0.22 and PostGolgi yeast 67*.
CCN(CC)c1ccc(Nc2nc(N3CCOCC3)c3ccccc3n2)cc1 was read as Cav3 T inh -2.6, PostGolgi ctrl 13, Pyk2 oligo antag -0.28 and PostGolgi yeast 2.
Screening O=C(CSc1nnnn1C1CCCCC1)Nc1nc2c(s1)CCCC2 returned Cav3 T inh -2.5, PostGolgi ctrl 12, Pyk2 oligo antag -1.4 and PostGolgi yeast 18.
Screening CS(=O)(=O)N1CCN(c2c(Cl)cccc2[N+](=O)[O-])CC1 returned Cav3 T inh -0.53, PostGolgi ctrl 10, Pyk2 oligo antag -0.55 and PostGolgi yeast -3.
`N#Cc1nc(COc2ccc(F)cc2)oc1N1CCCC1` gave Cav3 T inh -2.3, PostGolgi ctrl 5, Pyk2 oligo antag -0.49 and PostGolgi yeast -3.
COc1ccc(S(=O)(=O)N2CCN(Cc3ccccc3)CC2)cc1 was read as Cav3 T inh -0.0054, PostGolgi ctrl 3, Pyk2 oligo antag -1 and PostGolgi yeast 2.
Screening NC(=S)N/N=C/c1ccc(-c2cc(Cl)cc(Cl)c2)o1 returned Cav3 T inh -0.098, PostGolgi ctrl 68*, Pyk2 oligo antag -1.9 and PostGolgi yeast 30.
CC(C)(C)NC(=O)C(c1ccccn1)N(C(=O)c1ccc2c(c1)OCCO2)C1CCCC1 (stereo not given) was read as Cav3 T inh -0.58, PostGolgi ctrl 31*, Pyk2 oligo antag -0.09 and PostGolgi yeast 3.
For COC(=O)c1c(NC(=O)c2c(-c3ccccc3Cl)noc2C)sc2c1CCC2 the results were PostGolgi ctrl 33*, Pyk2 oligo antag 0.39 and PostGolgi yeast 0.
`COc1cc(/C=C/C(=O)c2c(O)ccc3c(C)cc(=O)oc23)ccc1O` gave PostGolgi ctrl 27, Pyk2 oligo antag -3* and PostGolgi yeast 16.
`CCOC(=O)c1sc(NC(=O)c2ccccc2OC)nc1C` gave Cav3 T inh 0.68, PostGolgi ctrl 42* and PostGolgi yeast -2.
Screening N#Cc1c(N2CCN(C(=O)c3ccco3)CC2)nc(-c2ccccc2)c2c1CCCC2 returned Cav3 T inh -3.2, PostGolgi ctrl 23, Pyk2 oligo antag -1.4 and PostGolgi yeast 52*.
`CCN(C(=O)CSc1nc(-c2ccccc2)c(-c2ccccc2)[nH]1)C1CCS(=O)(=O)C1` (stereo not given) gave Cav3 T inh 0.51, PostGolgi ctrl -1, Pyk2 oligo antag 0.11 and PostGolgi yeast -12.
`CS(=O)(=O)N1CCN(c2ccccc2NC(=O)Cc2ccc(Cl)cc2)CC1` gave Cav3 T inh -1.5, PostGolgi ctrl 22, Pyk2 oligo antag -0.09 and PostGolgi yeast -1.
Cc1ccc(C(C#N)c2ccc3c(C(F)(F)F)cc(C(F)(F)F)nc3n2)cc1 (stereo not given) was read as Cav3 T inh -0.94, PostGolgi ctrl 13, Pyk2 oligo antag -2 and PostGolgi yeast -2.
For Cc1ccc(N2C(=O)C(Cl)=C(Nc3c(C)n(C)n(-c4ccccc4)c3=O)C2=O)cc1 the results were Cav3 T inh 1.1, PostGolgi ctrl 33*, Pyk2 oligo antag 2 and PostGolgi yeast 20.
CCCC(O)(c1ccc(Cl)cc1)C(CN1CCOCC1)c1ccccc1 (stereo not given) was read as Cav3 T inh -1.2, PostGolgi ctrl 50* and PostGolgi yeast 1.
